Here are results for 18 compounds from PubChem BioAssay (NCATS).

Common to all, as to assay: qHTS profiling for inhibitors of Plasmodium falciparum proliferation (AID 504749); also: nearly all actives have a fitted effect of over 60% in size
What all share (details): P. falciparum in erythrocytes, SYBR Green DNA, 72 h; series mostly up to 28.7 µM
For orientation: qHTS replaces the single test concentration by a dilution series.

Assay [1] has as its system 3D7. An outline of the steps:
(§1)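 Each compound contacts P. falciparum-infected red blood cells for 72 h at 37 C; lysis buffer (Tris, EDTA, saponin, Triton X, SYBR Green I) is added and fluorescence measured next morning; values normalized to controls.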

For assay [2], the system named is 7G8. The gist of the method: as §1
Assay [3] concerns AA1029. An outline of the steps:
as §1

The test system of assay [4] is ATS189. The gist of the method:
as §1

In assay [5] the test system is ATS95. The gist of the method:
as §1

Assay [6] deals with C2A. An outline of the steps: as §1
The test system of assay [7] is CP192. The gist of the method:
as §1

The subject of assay [8] is AS120. The gist of the method: as §1
Assay [9] has as its system CP185. The gist of the method:
as §1

In assay [10] the test system is CP191. An outline of the steps:
as §1

SMILES strings stand for the structures. Results filed as inconclusive are left out. The source made the active and inactive calls. Calls follow the shape of the dose curve; as a rule, active = well fitted inhibition curve with a large enough effect; inconclusive = small, poorly fitted or top-dose-only effect; inactive = flat fitted curve, though single readings scatter.
Potency is read from the fitted curve at half-maximal effect.

For `CC1=NS(=O)(=O)c2cc(Cl)ccc2N1`, the Potency entry in assay [1], in assay [2], in assay [3], in assay [4], in assay [5] and in assay [6] was “inactive” each time. Besides, the Potency entry in [7] was “inactive”.

As for `Cc1ccc(S(=O)(=O)NC(=O)NN2CCCCCC2)cc1`, the Potency entry in assay [1], in [2], in assay [3], in assay [8], in [4] and in assay [5] was “inactive” throughout. The Potency entry in assay [6], in [9], in [10] and in assay [7] was “inactive” in each case.

Take `CCc1cccc(N(C)C(N)=Nc2cccc3ccccc23)c1`: the Potency entry in assay [1], in assay [6] and in [7] was “inactive” each time. Further, the Potency in [2] is 3.98 µM (active); in assay [3], 3.55 µM (active).

Consider `CN1CCN(CC(=O)N2c3ccccc3C(=O)Nc3cccnc32)CC1`, for which the Potency entry in assay [1], in assay [2], in [3], in [8], in assay [4] and in [5] was “inactive” in each case. Further, the Potency entry in [6], in [9], in [10] and in [7] was “inactive” in each case.

Turning to `CCCCNC(=O)NS(=O)(=O)c1ccc(C)cc1`, the Potency entry in [1], in [2], in assay [3], in assay [8], in assay [4] and in assay [5] was “inactive” throughout. Also, the Potency result in assay [6], in assay [9], in assay [10] and in assay [7] was “inactive” each time.

In the case of `NC/C=C/C(=O)O`, the Potency result in assay [1], in assay [2], in assay [3], in assay [8], in assay [4] and in [5] was “inactive” in each case. Moreover, the Potency entry in assay [6], in [9], in assay [10] and in [7] was “inactive” each time.

As to `NC(N)=N/N=C/c1c(Cl)cccc1Cl`, the Potency result in assay [1] and in [8] was “inactive” in each case. Moreover, in assay [2], the Potency is 11.2 µM (active).

On to `CCCC(C(=O)OCCN(CC)CC)(c1ccccc1)c1ccccc1`, for which the Potency in [1] is 10 µM (active); in assay [2], 3.98 µM (active); in assay [3] it was 11.2 µM (active); in assay [7] it was 9.53 µM (active).

`OCCN1CCN(CC/C=C2/c3ccccc3Sc3ccc(C(F)(F)F)cc32)CC1`: the Potency in assay [1] is 12.6 µM (active); in assay [2], 3.16 µM (active); in assay [3], 8.91 µM (active); in [8], 11.2 µM (active); in assay [4] it was 7.94 µM (active); in [10], 5.01 µM (active). Further, the Potency in assay [7] was 9.53 µM (active).

Take `CCN(Cc1ccncc1)C(=O)C(CO)c1ccccc1` (stereo not drawn): the Potency result in assay [1], in assay [2], in assay [3], in assay [8], in assay [4] and in [5] was “inactive” each time. For the same compound, the Potency entry in assay [6], in assay [9], in assay [10] and in assay [7] was “inactive” throughout.

With `CCCCNc1ccc(C(=O)OCCN(C)C)cc1`, the Potency result in [1], in assay [2], in assay [3], in assay [8], in [5] and in [6] was “inactive” each time. Further, the Potency entry in assay [9], in assay [10] and in assay [7] was “inactive” each time.

Take `CN(C)CC/C=C1\c2ccccc2COc2ccccc21`: the Potency result in [1], in [10] and in [7] was “inactive” throughout. In addition, the Potency in [2] is 12.6 µM (active); in assay [3] it was 8.91 µM (active).

As to `CCn1ccnc1CC1COc2ccccc2O1` (stereo not drawn), the Potency entry in [1], in assay [2], in [3], in assay [8], in assay [4] and in assay [5] was “inactive” in each case. In addition, the Potency result in assay [6], in assay [9], in [10] and in assay [7] was “inactive” each time.

As for `Cc1cc(C)c(/C=C2\C(=O)Nc3ccccc32)[nH]1`, the Potency result in assay [1], in assay [2], in [3], in [8], in assay [4] and in assay [5] was “inactive” in each case. The Potency result in assay [6], in [9], in [10] and in [7] was “inactive” throughout.

On to `Cc1nc2c([nH]1)c(=O)n(C)c(=O)n2Cc1ccco1`, for which the Potency result in [1], in assay [2], in assay [3], in assay [8], in [4] and in assay [5] was “inactive” each time. Further, the Potency result in assay [6], in assay [9], in assay [10] and in [7] was “inactive” in each case.

With `CC(C)NNC(=O)c1ccncc1`, the Potency result in assay [1], in [2], in assay [8], in assay [4], in assay [6] and in assay [9] was “inactive” throughout. Further, the Potency entry in [7] is “inactive”. Moreover, the results for the Potency in assay [3] and in assay [10] were 7.94 µM (active) and 4.47 µM (active), respectively.

`Cc1scc2c1N(C(=O)CN1CCN(C)CC1)c1ccccc1NC2=O`: the Potency result in assay [1], in [2], in [3], in assay [8], in assay [4] and in assay [5] was “inactive” in each case. Also, the Potency entry in assay [6], in assay [9] and in assay [7] was “inactive” in each case.

For `CC(=O)[C@@]1(O)CC[C@H]2[C@@H]3CCC4=CC(=O)CC[C@]4(C)[C@H]3CC[C@@]21C`, the Potency entry in assay [1], in assay [2], in [3], in assay [8], in assay [4] and in assay [5] was “inactive” in each case. In addition, the Potency entry in [6], in assay [9], in assay [10] and in [7] was “inactive” throughout.
